# Pf growth 96h: inhibits malaria parasite growth, 96 h | AID 504834 | P. falciparum luciferase reporter growth, 96 h | 320,000 tested, 6.9% active | Potency, µM (series often up to 28.7 µM), actives largely listed as inhibitors
#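 Plates of compound plus infected erythrocytes (2% hematocrit, 0.05% parasitemia final) incubate 96 hours, 37 C, 5% CO2. Detection reagent added; reduced luminescence from the parasites' luciferase reporter flags inhibition.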
# HCV inh: inhibitors of hepatitis C virus infection | Huh7.5.1 HCVcc-Cre infection, luciferase reporter, 44 h | 340,000 tested, 3.4% active | Potency, µM (top dose mostly 41.8 µM), most hits filed as inhibitors | AID 651820
#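 1,000 cells/well; 4 h culture; + compound; + HCVcc-Cre (~0.5 moi); 44 h; luciferase substrate, RT 15 min; read 15 sec.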
# Pf growth 48h: P. falciparum growth inhibition at 48 hours (one generation); Potency, µM (top dose mostly 28.7 µM), usual class: inhibitors; P. falciparum luciferase growth in erythrocytes, 48 h; 310,000 tested, 5.9% active
#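 Firefly luciferase activity from engineered P. falciparum reports growth; inhibitors lower the luminescent signal. Cultures contained 2% hematocrit erythrocytes at 0.1% final parasitemia.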
# AMA1-RON2 inh: disrupts binding of P. falciparum AMA1 to RON2; 360,000 tested, 0.2% active; Potency, µM (top dose mostly 58.2 µM), hits mostly inhibitors; AlphaScreen AMA1-biotinylated RON2 peptide binding; note: nearly all actives have a fitted effect of over 45% in size
#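 AMA1 (3D7) with his tag at 25 nM final met compounds first, then biotinylated RON2 peptide at 25 nM; detection used donor plus acceptor beads, 10 µg/mL apiece, read by AlphaScreen after 30 min at room temperature.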
# A number is an active result; n = inactive; u = inconclusive; x = no result given; [ ] = another dose, or the depositor's remark. In the library only some 11% were active in any assay of this set; here they are far more common. Calls come from the whole dose curve; as a rule, active = well fitted curve in the direction sought with a large enough effect; inconclusive = small, poorly fitted or top-dose-only effect, or another doubt; inactive = no such curve, though single readings can be large; an effect the other way counts as inactive or inconclusive.
SMILES,Pf growth 96h,HCV inh,Pf growth 48h,AMA1-RON2 inh
Cc1ccc(S(=O)(=O)N2CCC3(CC2)OCCN3S(=O)(=O)c2c(C)cc(C)cc2C)cc1,u,10µM,10µM,n
Cc1ccc(C2=NCCn3c2c2ccc(C(F)(F)F)cc2[n+]3[O-])cc1,u,u,10.4µM,n
Cc1c(-c2cccs2)[n+](=O)c2c(n1[O-])CCCCC2,10µM,n,n,n
C=CCCC(=O)Nc1nc(C)c(-c2csc(Nc3cccc(OC)c3)n2)s1,12µM,6.3µM,2.6µM,n
COc1ccc(C(=O)NCc2ccc3c(c2)cc(C)n3C)cc1,n,n,n,n
COc1cccc(CC(=O)N2CCC(n3nccc3NC(=O)C3CCOC3)CC2)c1 (stereo unspecified),n,n,n,n
CCc1nn(CC(=O)NC(C)CCc2ccccc2)c(=O)c2cc3occc3n12 (stereo unspecified),n,u,n,n
Cc1cc(C)cc(NC(=O)CN2C(=O)NC(Cc3c[nH]c4ccccc34)C2=O)c1 (stereo unspecified),x,n,x,n
CN(C(=O)COC(=O)c1ccccc1C(=O)c1ccccc1)c1ccccc1,x,n,x,n[11.6 µM]
COc1ccc(CCNC(=O)c2cc(S(=O)(=O)N3CCCCCC3)ccc2OC)cc1OC,13µM,u,u,n
CCC1(c2ccccc2)NC(=O)N(CC(=O)N(CC(=O)Nc2ccccc2C(F)(F)F)Cc2ccco2)C1=O (stereo unspecified),u,n,u,n
COc1ccc(OC)c(C(=O)/C=C/c2ccccc2C(F)(F)F)c1,u,10µM,u,n
COc1ccc(OC)c(NC(=O)C2CC(C)=C(C)CC2C(=O)O)c1 (stereo unspecified),n,n,x,n
Cc1cccc(C)c1OCc1cc(C(=O)NCc2ccc(Cl)s2)no1,10µM,n,n,n
CCN(C(=O)COC(=O)c1ccc2ccccc2n1)c1c(N)n(Cc2ccccc2)c(=O)[nH]c1=O,n,n,n,n
Cc1ccc(C)c(CC(=O)N2CCCC(c3cc(C(=O)Nc4ccccc4Cl)no3)C2)c1 (stereo unspecified),x,x,x,n
O=C(c1cc2cc(F)ccc2[nH]1)N1CCN(C(=O)c2ccco2)CC1,u,n,u,n
O=C(NCC1CCCO1)c1ccc(COc2ccccc2Br)cc1 (stereo unspecified),n,u,n,n
CCN1CCN(Cc2c(O)ccc3c2O/C(=C\c2ccccc2)C3=O)CC1,12µM,n,u,u
Cc1cc(=O)[nH]c(N2CCCNCC2)n1,n,n,11.7µM,n
O=C(Cn1cnc2c(nnn2Cc2ccc(F)cc2)c1=O)NCC1CCCO1 (stereo unspecified),x,n,n,n
NS(=O)(=O)c1ccc(NC(=S)NNC(=O)CCC(=O)Nc2ccccc2Cl)cc1,n,n,n,n
CCOC(=O)Cc1csc(NS(=O)(=O)c2ccc(OC)cc2)n1,n[5.75 µM],n,n,n
OC[C@H]1O[C@@H](c2nc3ccc(-c4nc(-c5ccc(Br)cc5)no4)cc3[nH]2)C[C@@H]1O,x,x,x,n
CC(Sc1nnnn1C1CCCC1)C(=O)Nc1cccc(S(=O)(=O)N2CCOCC2)c1 (stereo unspecified),u,n,n,n
SMILES,Pf growth 96h,HCV inh,Pf growth 48h,AMA1-RON2 inh
Cc1cc(NC(=O)c2cccc(Br)c2)n[nH]1,n,n,n,n
CCCn1c(NCc2cccc(OC)c2O)nc2ccccc21,n,u,12µM,n
COc1cccc(Nc2nc(-c3cccnc3)cs2)c1,n,u,n,n
CCCCCn1c(=O)[nH]c2cc(C(=O)NCc3ccc4c(c3)OCO4)ccc2c1=O,u,n,n,n
Cc1ccc(SCc2cc(=O)c3c(=O)n(-c4ccccc4)[nH]c3[nH]2)cc1,9.3µM,n,n[5.75 µM],u
N#CCCCc1cc2ccccc2cn1,x,u,x,n
CCOC(=O)N1CCN(Cc2cc(=O)oc3cc4c(cc23)CCC4)CC1,4.7µM,n,u,n
COCCCNCCOc1ccc(C(C)(C)c2ccccc2)cc1,u,10µM,n,n
CN1CCN(Cc2cc(=O)oc3ccc(Cl)cc23)CC1,13µM,n,n,n
CCOC(=O)CN1C(=O)C2Cc3ccccc3CN2C1=S (stereo unspecified),n,n,u,n
O=C(NCc1ccccn1)c1cccc(NS(=O)(=O)c2cccc(F)c2)c1,n,n,n,n
CN1C[C@H](CO)C[C@@H]2c3cccc4[nH]cc(c34)C[C@H]21,n,n,n,n
Cc1ccc(C2C=C(c3ccc4c(c3)OCO4)Nc3ncnn32)cc1 (stereo unspecified),12µM,n,u,n
COc1ccc(/C(C)=N/NC(=O)c2ccc(NS(=O)(=O)c3cccs3)cc2)cc1,n,n,n,n
COC(=O)[C@@H](Cc1c[nH]c2ccccc12)NC(=O)CCC(=O)c1ccc(F)cc1,u,n,u,n
CCOC(=O)N1CCN(C(=O)Cc2c(C(=O)O)n(C)c3ccccc23)CC1,n,3.55µM,n,n
CC(NC(=O)NCc1cccnc1)(C(F)(F)F)C(F)(F)F,n,n,n,n
COc1ccc(/C=C/C(=O)NC(=S)Nc2ccccc2C(=O)NC2CCCCC2)cc1,n,25µM,n,n
CCCn1cc(CN2CCC(n3nccc3NC(=O)c3ccc4c(c3)OCO4)CC2)c(C)n1,9.3µM,n,n,n
Cc1ccc(NC(=O)C2CCCN(S(=O)(=O)c3c(C)noc3/C=C/N(C)C)C2)c(C)c1 (stereo unspecified),9.3µM,n,u,n
O=C(CCl)N(c1ccccc1)c1c[nH]c2ccccc12,1.2µM,1.3µM,1.7µM,n
COc1cccc(NC(=O)COC(=O)COc2cccc3c2OC(C)(C)C3)c1,n,n,n,n
Cc1ccc2c(C)c(C(=O)N(Cc3ccncc3)CC3CCCO3)oc2c1C (stereo unspecified),n,u,n,n
COc1ccc(Cl)cc1NC(=O)CN1CCc2ccccc21,n,u,n,u
C=C(C)c1cccc(C(C)(C)NC(=O)NC(c2ccccc2)c2ccc(OC)cc2)c1 (stereo unspecified),11.7µM,n,u,n[11.6 µM]
SMILES,Pf growth 96h,HCV inh,Pf growth 48h,AMA1-RON2 inh
Cc1c(C(=O)N/N=C/c2ccccc2)sc(=S)n1C,13µM,n,n,n
CN(C(=O)C1CCCN(c2ncnc3c2nc2n3CCCCC2)C1)c1cccc(Cl)c1 (stereo unspecified),n,u,2.9µM,n
C=CCc1cccc(CNc2nc3ccccc3n2CCN2CCOCC2)c1O,x,n,3.7µM,n
O=C(c1ccc(S(=O)(=O)Cc2cc(F)ccc2F)c([N+](=O)[O-])c1)N1CCCCC1,n,n,15µM,n
CC(=O)Nc1cc(NC(C)=O)ncn1,n,n,u,n
CCC(C)(C)c1ccc(Oc2cccc(C(=O)O)c2)cc1,n,n,n,n
CC(=O)c1ccc(OC(=O)/C=C/c2ccccc2)cc1,10µM,n,n,n
CCn1cc(CCC(=O)NCc2cccc(OC)c2OC)c2ccccc21,n,u,n,n
CC(=O)c1ccc(OCc2cc(C(=O)N3CCN(C4CCCC4)C(=O)C3)no2)cc1,x,n,x,n
Cc1cc2oc(=O)cc(CN3CCC(C)CC3)c2cc1C,u,n,u,n
CCCNC(=O)c1ccc(N2CCC3(CC2)CC(c2ccccc2)=NO3)c(NC(=O)c2cccc(C)c2)c1,1.9µM,n,8.3µM,n
Cc1ccc(NC(=O)CN2C(=O)S/C(=C\c3ccc(C(=O)O)cc3)C2=O)cc1,15µM,n,n,n
Cc1ccc(CNC(=O)c2ccc(N3CCC4(CC3)CC(c3cccc(Br)c3)=NO4)c(NC(=O)c3c(Cl)cccc3Cl)c2)cc1,9.3µM,n,5.9µM,n
CCC(C)(C)c1ccc(Oc2ccc(N)cc2)cc1,u,4.5µM,u,u

# Screening data from PubChem.
